Experimental data as given in the supplement of paper PMC11732987, “Enantioselective OTUD7B fragment discovery through chemoproteomics screening and high-throughput optimisation” (Communications Chemistry, 2025).

Legend:
Test in all cases: log2 ratio of Biotin-Ahx-Ub-VS probe labelling (fragment/DMSO); higher = less target engagement (more negative = stronger competition), active = hit call of the paper (q ≤ 0.05, log2 ratio ≤ -1)
Conditions in all cases: compound concentration: 200 uM; treatment time: 3 h
[1] = molecular target: USP9X (UniProt Q93008)
Outline: (§1)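 Using Biotin-Ahx-Ub-VS at 0.5 µM final for 1 h, DUBs were labelled in HEK293T lysate (495 µg per sample) that had first been treated in triplicate with fragment at 200 µM or vehicle for 3 h. NeutrAvidin enrichment, LysC and trypsin digestion and diaPASEF LC-MS/MS followed. Spectronaut label-free quantities were global-median-normalised. Values are average log2 fragment/vehicle ratios by unpaired t-test, using proteins with ≥2 unique peptides.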

[2] = molecular target: UniProt O00487
Outline: as §1

[3] = molecular target: UniProt O00507
Outline: as §1

[4] = molecular target: UniProt P51784
Outline: as §1

[5] = molecular target: T1, UniProt Q5T2D3
T1 sequence (whole entry): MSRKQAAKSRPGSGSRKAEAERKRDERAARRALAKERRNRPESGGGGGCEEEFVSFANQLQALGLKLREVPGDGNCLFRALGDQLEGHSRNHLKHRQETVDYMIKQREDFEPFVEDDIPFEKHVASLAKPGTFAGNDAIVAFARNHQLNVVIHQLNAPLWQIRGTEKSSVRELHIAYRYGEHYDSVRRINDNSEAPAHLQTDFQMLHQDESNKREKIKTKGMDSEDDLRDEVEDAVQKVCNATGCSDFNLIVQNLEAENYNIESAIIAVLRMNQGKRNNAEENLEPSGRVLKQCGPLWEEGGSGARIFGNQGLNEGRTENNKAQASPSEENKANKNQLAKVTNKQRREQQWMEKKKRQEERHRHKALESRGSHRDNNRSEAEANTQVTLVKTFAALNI
Outline: as §1

[6] = molecular target: T2, UniProt Q8TE49
T2 sequence (whole entry): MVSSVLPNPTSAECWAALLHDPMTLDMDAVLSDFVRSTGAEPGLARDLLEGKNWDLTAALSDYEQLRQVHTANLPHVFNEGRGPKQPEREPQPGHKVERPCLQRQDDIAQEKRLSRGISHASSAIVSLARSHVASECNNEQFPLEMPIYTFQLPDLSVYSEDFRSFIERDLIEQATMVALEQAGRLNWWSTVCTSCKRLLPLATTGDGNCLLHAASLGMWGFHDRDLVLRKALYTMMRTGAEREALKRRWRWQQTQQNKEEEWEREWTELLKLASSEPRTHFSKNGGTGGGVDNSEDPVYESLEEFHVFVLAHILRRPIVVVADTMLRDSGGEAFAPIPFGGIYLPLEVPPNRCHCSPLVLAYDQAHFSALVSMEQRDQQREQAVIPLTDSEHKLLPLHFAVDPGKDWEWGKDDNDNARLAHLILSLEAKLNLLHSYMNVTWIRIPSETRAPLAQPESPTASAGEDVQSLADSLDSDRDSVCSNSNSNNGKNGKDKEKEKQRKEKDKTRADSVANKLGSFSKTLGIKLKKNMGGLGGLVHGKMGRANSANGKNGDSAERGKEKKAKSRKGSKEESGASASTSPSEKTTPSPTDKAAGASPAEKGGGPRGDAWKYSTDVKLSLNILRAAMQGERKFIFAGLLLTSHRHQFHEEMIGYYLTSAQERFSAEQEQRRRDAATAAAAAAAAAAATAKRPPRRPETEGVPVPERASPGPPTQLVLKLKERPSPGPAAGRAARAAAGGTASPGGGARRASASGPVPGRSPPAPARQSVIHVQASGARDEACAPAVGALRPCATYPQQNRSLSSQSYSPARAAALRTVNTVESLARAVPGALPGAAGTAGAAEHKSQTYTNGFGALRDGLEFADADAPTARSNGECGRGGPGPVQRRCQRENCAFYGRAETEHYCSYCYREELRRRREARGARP
Outline: as §1

[7] = molecular target: T3, UniProt Q9P2H5
T3 sequence (whole entry): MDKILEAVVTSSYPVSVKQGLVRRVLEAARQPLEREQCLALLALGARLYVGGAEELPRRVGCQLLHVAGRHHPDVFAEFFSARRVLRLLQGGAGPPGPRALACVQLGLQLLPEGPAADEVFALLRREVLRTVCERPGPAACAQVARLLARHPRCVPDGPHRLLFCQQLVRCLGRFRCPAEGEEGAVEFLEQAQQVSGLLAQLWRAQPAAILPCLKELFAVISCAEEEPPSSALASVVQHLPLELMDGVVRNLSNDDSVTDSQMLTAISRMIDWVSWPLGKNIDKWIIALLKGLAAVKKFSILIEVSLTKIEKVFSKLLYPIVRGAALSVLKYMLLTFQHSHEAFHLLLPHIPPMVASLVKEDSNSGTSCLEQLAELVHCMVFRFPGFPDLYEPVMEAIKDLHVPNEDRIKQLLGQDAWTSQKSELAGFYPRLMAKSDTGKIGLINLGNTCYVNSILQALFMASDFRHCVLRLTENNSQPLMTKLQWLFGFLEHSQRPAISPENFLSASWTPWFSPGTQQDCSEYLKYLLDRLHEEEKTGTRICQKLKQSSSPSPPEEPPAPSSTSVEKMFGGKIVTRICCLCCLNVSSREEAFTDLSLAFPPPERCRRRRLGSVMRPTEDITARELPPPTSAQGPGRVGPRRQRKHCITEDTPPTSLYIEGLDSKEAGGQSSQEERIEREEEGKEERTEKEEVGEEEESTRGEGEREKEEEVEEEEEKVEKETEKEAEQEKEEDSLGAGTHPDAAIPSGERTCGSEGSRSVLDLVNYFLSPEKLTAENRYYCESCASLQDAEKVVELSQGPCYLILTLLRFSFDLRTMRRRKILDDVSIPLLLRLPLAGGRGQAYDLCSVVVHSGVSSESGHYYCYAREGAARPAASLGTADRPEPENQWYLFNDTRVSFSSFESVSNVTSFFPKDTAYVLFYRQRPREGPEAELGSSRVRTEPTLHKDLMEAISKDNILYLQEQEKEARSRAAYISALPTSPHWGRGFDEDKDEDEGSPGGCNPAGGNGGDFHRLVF
Outline: as §1

[8] = molecular target: T4, UniProt Q9UGI0
T4 sequence (whole entry): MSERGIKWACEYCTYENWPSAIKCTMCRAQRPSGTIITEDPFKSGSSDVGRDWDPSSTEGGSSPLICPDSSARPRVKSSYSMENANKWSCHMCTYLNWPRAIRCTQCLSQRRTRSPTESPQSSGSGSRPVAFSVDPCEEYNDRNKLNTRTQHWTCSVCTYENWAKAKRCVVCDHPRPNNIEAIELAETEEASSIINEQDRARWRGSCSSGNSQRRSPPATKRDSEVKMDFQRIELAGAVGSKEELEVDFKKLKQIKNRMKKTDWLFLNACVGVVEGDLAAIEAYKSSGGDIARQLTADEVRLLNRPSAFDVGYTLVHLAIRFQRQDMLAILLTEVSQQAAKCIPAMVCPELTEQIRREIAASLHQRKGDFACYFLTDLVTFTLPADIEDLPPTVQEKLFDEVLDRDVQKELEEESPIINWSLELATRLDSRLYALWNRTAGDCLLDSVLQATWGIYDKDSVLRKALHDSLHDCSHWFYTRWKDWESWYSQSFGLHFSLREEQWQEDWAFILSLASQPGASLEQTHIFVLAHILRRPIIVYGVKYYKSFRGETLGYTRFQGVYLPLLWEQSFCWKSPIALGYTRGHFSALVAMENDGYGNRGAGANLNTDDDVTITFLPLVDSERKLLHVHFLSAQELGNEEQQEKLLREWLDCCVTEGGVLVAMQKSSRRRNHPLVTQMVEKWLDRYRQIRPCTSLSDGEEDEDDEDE
Outline: as §1

[9] = molecular target: T5, YOD1 (UniProt Q5VVQ6)
T5 sequence (whole entry): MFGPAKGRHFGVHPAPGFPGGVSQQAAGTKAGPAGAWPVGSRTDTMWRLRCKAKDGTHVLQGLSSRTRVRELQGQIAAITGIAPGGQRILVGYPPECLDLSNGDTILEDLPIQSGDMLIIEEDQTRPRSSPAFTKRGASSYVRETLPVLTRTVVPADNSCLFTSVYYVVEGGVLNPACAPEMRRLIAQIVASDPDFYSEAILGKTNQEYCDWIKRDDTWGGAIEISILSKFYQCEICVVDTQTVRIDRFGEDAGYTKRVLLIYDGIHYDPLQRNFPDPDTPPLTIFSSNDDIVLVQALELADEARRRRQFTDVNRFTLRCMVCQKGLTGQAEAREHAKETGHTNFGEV
Outline: as §1

Measured: log2 ratio of Biotin-Ahx-Ub-VS probe labelling

Chain of UniProt P51784 (P51784 whole entry): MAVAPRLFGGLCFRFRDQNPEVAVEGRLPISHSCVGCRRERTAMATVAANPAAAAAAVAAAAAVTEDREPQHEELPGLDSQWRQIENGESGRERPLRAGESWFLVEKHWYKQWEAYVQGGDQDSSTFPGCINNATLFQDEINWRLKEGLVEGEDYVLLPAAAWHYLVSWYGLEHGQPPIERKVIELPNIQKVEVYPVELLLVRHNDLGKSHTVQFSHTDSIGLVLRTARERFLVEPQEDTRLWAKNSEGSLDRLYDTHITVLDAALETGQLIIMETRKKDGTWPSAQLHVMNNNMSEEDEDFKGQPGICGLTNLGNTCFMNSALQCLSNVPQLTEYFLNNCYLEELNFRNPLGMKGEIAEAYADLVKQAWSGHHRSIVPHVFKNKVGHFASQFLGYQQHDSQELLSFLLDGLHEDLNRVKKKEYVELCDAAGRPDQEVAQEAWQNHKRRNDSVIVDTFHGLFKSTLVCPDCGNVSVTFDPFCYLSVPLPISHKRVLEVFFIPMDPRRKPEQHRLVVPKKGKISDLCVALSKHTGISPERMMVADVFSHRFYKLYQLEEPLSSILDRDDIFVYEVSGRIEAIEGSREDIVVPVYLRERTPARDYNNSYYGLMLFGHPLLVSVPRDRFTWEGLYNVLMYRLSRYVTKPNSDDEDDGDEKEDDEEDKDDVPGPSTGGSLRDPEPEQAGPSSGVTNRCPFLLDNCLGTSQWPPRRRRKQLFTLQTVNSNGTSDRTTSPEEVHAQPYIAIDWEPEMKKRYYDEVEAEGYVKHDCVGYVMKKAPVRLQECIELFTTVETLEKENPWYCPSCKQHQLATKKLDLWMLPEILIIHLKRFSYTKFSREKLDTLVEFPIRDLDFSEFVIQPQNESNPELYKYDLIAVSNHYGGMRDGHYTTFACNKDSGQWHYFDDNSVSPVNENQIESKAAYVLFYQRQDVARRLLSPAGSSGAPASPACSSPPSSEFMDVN
Chain of USP9X (Q93008 whole entry, the tested form may be a part): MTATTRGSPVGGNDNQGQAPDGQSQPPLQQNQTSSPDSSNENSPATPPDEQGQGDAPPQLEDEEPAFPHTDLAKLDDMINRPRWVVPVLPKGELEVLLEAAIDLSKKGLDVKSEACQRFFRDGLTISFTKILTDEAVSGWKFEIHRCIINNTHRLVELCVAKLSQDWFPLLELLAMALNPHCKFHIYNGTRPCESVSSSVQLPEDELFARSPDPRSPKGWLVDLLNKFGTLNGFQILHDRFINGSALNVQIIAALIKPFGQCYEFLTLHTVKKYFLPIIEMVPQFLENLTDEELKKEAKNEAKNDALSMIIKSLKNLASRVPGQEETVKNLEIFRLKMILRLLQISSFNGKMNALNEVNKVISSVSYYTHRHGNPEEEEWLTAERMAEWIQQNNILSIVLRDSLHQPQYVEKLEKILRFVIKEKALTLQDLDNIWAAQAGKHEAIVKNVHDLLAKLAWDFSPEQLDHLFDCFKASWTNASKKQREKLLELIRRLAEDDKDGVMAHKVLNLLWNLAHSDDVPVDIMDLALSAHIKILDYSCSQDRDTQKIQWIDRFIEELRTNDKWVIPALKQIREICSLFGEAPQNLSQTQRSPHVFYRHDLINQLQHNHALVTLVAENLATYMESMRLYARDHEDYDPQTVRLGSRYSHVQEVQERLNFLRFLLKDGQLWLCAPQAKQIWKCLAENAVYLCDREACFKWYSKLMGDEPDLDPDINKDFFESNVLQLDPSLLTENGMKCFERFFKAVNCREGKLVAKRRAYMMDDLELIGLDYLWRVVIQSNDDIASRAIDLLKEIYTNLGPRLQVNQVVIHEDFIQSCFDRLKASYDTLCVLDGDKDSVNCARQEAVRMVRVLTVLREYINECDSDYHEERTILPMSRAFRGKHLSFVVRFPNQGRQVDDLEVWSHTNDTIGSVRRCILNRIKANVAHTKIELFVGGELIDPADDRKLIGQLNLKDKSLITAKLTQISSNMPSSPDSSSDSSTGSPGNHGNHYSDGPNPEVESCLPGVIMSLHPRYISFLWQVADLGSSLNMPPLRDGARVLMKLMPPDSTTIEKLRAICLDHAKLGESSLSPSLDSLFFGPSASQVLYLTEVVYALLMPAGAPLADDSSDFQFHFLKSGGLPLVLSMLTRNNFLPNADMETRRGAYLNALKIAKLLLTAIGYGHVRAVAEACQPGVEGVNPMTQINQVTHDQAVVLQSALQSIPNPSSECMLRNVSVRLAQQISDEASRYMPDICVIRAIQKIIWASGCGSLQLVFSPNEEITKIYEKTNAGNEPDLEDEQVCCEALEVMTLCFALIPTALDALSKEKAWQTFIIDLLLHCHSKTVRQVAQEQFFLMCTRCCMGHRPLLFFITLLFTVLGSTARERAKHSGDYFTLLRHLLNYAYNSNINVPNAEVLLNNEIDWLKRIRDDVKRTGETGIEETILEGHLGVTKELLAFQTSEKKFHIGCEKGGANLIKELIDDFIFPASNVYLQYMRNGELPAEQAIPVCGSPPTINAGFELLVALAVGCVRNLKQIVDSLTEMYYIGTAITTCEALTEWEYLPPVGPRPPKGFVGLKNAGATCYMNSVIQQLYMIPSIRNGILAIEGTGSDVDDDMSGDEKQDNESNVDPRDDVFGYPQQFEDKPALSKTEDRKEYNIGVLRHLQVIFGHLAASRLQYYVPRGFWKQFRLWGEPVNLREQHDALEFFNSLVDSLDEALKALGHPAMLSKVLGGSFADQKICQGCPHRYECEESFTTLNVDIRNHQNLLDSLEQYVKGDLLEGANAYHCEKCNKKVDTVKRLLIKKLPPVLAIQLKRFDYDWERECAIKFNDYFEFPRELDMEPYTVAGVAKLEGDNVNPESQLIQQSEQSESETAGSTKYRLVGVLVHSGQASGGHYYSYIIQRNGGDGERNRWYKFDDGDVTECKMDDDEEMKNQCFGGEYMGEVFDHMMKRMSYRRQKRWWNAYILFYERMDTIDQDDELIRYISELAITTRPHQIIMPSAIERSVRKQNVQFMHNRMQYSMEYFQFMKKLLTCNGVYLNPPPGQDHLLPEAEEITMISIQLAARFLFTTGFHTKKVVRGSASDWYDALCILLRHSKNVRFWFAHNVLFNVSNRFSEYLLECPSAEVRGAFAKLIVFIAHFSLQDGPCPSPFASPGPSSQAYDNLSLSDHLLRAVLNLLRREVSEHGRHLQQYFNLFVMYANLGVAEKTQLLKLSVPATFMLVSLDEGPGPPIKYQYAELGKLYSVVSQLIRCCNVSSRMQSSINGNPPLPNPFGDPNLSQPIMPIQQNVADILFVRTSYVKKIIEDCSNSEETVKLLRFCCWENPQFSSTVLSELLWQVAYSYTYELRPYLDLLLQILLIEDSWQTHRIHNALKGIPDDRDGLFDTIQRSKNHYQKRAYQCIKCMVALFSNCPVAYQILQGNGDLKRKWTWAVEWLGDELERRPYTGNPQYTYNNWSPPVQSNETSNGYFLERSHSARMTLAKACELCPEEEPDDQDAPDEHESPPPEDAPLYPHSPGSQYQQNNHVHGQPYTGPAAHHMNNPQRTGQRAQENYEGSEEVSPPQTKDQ
Chain of UniProt O00487 (O00487 whole entry): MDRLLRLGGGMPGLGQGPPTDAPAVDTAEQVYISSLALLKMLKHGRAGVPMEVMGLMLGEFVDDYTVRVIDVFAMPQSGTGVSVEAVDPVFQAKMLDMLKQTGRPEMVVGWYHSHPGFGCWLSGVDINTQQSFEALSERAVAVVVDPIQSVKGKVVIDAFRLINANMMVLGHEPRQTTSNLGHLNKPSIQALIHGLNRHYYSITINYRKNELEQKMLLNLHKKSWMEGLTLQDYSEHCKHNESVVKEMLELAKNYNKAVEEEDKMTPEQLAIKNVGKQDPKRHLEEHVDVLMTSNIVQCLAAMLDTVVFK

Cc1ncsc1CCNC(=O)CCl
inactive: [1] -0.0257 | [2] 0.339 | [3] 0.115 | [4] 0.269 | [5] -0.0368 | [6] -0.0765 | [7] -0.0174 | [8] -0.0599 | [9] 0.0977
